Measurements reported in PubChem BioAssay AID1159580 (chemical genetic matrix, 2015).
The campaign covered roughly 5,500 compounds. About 2,000 (36%) were called active. Not shown: some 18% with an inconclusive outcome. Rule as the data show it: active = normalized growth mostly below about 0.91 (no sharp cut-off); inconclusive = no clear call, values can overlap the other calls; inactive = mostly above about 0.92. Some of the results follow.

Assay: chemical genetic growth profiling, strain panel (AID 1159580);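 also: tested at 20 µM; growth read once vehicle control cultures reached saturation at 30 °C; 1 = growth at the plate median or of vehicle wells; lower values mean less growth of the strain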
Conditions: S. cerevisiae deletion strains, growth OD

Measured: normalized growth

CCCCC/C=C\CC(O)/C=C/c1cccc(CC(O)CCCCO)n1 (centres undefined)
inactive: locus YAL013W, strain DEP1, stronger effect = lower value 1.03 | locus YAL040C, strain CLN3, stronger effect = lower value 0.995 | locus YCL061C, strain MRC1 (second series), stronger effect = lower value 0.996 | locus YDR150W, strain NUM1, stronger effect = lower value 1 | locus YDR363W, strain ESC2, stronger effect = lower value 1.01 | locus YER002W, strain NOP16, stronger effect = lower value 0.982 | locus YMR307W, strain GAS1, stronger effect = lower value 1.01 | locus YNL153C, strain GIM3, stronger effect = lower value 1 | locus YNL175C, strain NOP13, stronger effect = lower value 0.985 | locus YNL197C, strain WHI3, stronger effect = lower value 0.974 | locus YNL224C, strain SQS1, stronger effect = lower value 0.975 | locus YNL322C, strain KRE1, stronger effect = lower value 1.01 | locus YOR083W, strain WHI5 (second series), stronger effect = lower value 0.991 | locus YPL241C, strain CIN2, stronger effect = lower value 0.995
